Assay results as given in the supplement of paper PMC11732987, “Enantioselective OTUD7B fragment discovery through chemoproteomics screening and high-throughput optimisation” (Communications Chemistry, 2025).

What was measured:
Assay in all cases: log2 ratio of Biotin-Ahx-Ub-VS probe labelling (fragment/DMSO); higher = less target engagement (more negative = stronger competition), active = hit call of the paper (q ≤ 0.05, log2 ratio ≤ -1)
Settings in all cases: compound concentration: 200 uM; treatment time: 3 h
[1] = target: T1, ALG13 (UniProt Q9NP73)
T1 sequence (whole entry): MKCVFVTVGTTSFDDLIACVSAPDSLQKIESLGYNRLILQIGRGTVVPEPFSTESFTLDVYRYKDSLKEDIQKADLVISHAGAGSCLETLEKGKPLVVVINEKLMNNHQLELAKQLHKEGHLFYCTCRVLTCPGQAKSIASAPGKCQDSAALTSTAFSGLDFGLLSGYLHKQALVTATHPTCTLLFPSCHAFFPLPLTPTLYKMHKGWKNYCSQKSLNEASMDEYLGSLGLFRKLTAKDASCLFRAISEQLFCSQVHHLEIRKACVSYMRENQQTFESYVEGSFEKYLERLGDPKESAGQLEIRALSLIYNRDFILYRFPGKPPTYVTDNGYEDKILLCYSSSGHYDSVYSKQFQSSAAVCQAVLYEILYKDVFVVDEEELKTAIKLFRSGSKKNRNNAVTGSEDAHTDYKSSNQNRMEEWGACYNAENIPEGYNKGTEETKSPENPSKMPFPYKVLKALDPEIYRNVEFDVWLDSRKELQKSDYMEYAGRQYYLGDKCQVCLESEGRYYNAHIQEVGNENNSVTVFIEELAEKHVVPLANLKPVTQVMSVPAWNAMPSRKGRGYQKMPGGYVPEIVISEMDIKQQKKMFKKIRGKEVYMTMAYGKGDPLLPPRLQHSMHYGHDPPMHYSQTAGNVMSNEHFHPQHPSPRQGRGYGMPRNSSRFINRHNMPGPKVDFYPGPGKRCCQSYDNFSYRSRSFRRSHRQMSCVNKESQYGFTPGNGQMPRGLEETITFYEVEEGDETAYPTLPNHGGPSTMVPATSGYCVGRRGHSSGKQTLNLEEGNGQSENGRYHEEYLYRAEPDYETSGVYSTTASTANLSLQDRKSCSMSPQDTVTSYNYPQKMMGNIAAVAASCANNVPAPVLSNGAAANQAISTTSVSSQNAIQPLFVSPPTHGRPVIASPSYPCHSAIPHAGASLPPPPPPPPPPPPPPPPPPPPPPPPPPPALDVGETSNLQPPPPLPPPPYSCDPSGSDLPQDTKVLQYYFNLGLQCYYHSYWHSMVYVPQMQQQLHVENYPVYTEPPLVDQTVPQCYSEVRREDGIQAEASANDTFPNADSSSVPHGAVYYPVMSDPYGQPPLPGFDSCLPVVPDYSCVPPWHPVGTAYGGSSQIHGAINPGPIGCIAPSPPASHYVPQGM
In short: (§1)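 HEK293T lysate (495 µg per sample, in Tris/CHAPS/IGEPAL buffer with protease inhibitors) was treated in triplicate with fragment at 200 µM or with DMSO for 3 h. It was then treated with Biotin-Ahx-Ub-VS (0.5 µM final) for 1 h. Labelled DUBs were NeutrAvidin-enriched, digested with LysC and trypsin, and run by diaPASEF LC-MS/MS. Spectronaut label-free quantities were global-median-normalised. Values are average log2 ratios fragment/DMSO by unpaired t-test, using proteins with ≥2 unique peptides.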

[2] = target: ATXN3 (UniProt P54252)
Sequence of ATXN3 (P54252 whole entry): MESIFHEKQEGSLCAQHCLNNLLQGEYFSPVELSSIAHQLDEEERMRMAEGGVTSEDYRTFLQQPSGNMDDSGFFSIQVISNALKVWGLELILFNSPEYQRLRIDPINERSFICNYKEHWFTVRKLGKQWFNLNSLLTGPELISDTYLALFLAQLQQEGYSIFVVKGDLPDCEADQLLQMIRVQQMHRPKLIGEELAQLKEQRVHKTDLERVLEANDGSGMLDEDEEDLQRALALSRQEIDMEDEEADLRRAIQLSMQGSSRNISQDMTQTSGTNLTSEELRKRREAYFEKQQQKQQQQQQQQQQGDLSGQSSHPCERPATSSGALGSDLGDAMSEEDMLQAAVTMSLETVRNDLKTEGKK
In short: as §1

[3] = target: T2, BAP1 (UniProt Q92560)
T2 sequence (whole entry): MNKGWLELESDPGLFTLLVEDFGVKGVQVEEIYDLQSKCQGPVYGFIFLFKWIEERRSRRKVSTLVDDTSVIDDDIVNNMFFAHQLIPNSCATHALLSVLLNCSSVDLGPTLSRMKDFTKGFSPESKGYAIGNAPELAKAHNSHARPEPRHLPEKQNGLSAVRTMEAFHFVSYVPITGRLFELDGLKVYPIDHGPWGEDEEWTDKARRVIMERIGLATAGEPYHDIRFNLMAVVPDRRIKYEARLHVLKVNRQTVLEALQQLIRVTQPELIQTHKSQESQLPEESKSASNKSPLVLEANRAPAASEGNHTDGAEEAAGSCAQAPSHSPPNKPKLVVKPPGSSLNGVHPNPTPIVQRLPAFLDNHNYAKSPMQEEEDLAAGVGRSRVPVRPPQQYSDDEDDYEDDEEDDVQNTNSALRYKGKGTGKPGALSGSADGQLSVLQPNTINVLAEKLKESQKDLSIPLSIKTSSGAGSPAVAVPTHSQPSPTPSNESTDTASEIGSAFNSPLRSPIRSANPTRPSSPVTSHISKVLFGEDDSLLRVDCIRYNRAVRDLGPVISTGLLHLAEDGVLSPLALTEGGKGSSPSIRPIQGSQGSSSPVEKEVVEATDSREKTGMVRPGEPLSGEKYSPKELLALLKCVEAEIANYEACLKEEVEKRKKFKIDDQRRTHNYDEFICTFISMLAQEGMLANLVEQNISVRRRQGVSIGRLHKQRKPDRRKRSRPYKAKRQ
In short: as §1

[4] = target: EIF3F (UniProt O00303)
Sequence of EIF3F (O00303 whole entry): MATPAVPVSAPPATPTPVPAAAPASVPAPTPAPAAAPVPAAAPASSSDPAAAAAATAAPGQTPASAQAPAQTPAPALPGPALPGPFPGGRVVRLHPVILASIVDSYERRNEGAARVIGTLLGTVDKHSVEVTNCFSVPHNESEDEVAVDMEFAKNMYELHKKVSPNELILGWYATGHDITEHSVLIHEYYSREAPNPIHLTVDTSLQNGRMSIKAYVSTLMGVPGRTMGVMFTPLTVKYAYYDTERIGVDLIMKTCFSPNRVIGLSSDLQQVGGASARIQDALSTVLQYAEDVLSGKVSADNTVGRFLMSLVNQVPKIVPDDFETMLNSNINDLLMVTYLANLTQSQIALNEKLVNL
In short: as §1

[5] = target: EIF3H (UniProt O15372)
Sequence of EIF3H (O15372 whole entry): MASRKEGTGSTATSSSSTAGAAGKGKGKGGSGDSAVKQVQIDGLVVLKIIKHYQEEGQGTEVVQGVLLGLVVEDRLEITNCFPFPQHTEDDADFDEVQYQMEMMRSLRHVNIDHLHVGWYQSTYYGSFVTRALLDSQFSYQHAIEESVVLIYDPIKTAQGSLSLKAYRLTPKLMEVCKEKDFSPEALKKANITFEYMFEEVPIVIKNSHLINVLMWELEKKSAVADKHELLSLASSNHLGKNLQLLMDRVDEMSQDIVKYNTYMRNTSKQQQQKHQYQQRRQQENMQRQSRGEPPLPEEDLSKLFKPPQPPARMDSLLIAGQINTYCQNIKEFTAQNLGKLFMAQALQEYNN
In short: as §1

[6] = target: T3, FAM105A (UniProt Q9NUU6)
T3 sequence (whole entry): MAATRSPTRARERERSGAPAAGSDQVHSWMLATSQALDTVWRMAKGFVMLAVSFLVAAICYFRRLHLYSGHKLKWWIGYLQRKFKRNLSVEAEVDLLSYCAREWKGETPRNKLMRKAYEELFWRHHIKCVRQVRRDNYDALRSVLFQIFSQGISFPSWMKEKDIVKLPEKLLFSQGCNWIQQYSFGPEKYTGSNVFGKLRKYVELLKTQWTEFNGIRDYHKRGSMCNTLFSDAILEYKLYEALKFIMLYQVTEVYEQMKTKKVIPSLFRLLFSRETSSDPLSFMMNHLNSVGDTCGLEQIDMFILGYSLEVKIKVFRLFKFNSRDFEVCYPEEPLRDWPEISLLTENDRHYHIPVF
In short: as §1

[7] = target: OTUB1 (UniProt Q96FW1)
Sequence of OTUB1 (Q96FW1 whole entry): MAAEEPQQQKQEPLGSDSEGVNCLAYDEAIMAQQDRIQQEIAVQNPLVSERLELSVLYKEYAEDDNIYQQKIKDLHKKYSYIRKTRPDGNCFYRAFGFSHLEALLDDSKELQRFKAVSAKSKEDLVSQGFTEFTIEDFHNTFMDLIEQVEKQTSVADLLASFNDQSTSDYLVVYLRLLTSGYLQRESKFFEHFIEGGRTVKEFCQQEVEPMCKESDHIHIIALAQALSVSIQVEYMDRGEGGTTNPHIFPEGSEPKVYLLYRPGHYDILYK
In short: as §1

[8] = target: T4, OTUD4 (UniProt Q01804)
T4 sequence (whole entry): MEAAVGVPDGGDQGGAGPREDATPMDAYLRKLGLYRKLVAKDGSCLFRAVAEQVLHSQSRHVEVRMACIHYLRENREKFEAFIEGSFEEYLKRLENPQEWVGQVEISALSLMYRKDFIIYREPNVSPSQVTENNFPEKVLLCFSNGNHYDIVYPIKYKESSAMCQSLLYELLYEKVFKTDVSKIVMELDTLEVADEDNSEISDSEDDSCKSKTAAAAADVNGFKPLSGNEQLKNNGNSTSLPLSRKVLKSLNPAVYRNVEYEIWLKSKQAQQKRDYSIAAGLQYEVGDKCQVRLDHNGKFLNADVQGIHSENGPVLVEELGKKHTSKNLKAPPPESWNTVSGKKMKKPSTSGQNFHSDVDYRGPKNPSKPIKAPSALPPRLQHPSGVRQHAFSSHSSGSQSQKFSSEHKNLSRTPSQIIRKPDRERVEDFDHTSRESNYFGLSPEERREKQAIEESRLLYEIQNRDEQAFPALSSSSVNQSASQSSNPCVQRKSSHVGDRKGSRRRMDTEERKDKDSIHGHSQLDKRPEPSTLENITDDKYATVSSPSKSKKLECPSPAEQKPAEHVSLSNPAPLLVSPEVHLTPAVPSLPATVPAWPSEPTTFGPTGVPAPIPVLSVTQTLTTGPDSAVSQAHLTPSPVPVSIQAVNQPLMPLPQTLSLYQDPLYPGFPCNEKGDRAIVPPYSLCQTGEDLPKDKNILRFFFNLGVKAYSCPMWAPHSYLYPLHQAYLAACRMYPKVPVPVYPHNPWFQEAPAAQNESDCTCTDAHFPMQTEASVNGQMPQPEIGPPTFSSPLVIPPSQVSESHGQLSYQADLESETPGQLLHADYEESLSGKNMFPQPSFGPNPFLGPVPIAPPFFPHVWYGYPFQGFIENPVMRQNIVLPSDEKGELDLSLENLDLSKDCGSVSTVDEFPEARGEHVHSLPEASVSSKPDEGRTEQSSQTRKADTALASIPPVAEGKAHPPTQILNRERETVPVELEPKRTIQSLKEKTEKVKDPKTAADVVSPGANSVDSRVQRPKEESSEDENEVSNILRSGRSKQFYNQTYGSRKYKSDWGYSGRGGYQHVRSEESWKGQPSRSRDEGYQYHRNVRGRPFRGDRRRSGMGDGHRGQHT
In short: as §1

[9] = target: T5, OTUD5 (UniProt Q96G74)
T5 sequence (whole entry): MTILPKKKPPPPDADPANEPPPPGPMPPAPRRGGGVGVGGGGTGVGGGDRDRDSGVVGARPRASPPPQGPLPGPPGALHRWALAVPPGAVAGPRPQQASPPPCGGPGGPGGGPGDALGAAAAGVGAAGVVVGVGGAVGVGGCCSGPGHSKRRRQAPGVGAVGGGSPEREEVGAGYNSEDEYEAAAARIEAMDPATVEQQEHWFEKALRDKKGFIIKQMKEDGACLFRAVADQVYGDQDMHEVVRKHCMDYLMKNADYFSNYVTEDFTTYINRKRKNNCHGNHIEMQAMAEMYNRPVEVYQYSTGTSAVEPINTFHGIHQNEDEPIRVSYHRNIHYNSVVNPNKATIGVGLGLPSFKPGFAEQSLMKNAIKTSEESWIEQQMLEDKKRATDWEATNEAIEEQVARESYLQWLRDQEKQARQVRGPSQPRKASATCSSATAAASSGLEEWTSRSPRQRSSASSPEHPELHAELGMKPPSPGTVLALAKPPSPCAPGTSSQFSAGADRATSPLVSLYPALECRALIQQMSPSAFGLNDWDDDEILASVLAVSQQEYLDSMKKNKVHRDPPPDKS
In short: as §1

Measured: log2 ratio of Biotin-Ahx-Ub-VS probe labelling

N#Cc1cnn(-c2ccccc2)c1NC(=O)CCl
inactive: [1] 0.0569 | [4] -0.258 | [5] 0.233 | [6] -0.0309 | [7] -0.0957 | [8] -0.641 | [9] -0.526
active: [2] -1.2 | [3] -4.3
